Assay [1] concerns the target human FYN Proto-Oncogene, Src family Tyrosine Kinase (Fyn), FYN (gene 2534) (UniProt P06241). The experiment in a line: NVS_ENZ_hFyn: NovaScreen (NVS) Enzymatic Assay for human FYN Proto-Oncogene, Src family Tyrosine Kinase (Fyn) (AID 2283161). The method in brief: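 Recombinant enzyme with fluorescent substrate, product separated by electrophoretic mobility shift; read 1 h after dosing. Duplicate 25 uM single-point screen, actives retested in concentration series; loss of signal vs DMSO.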

Assay [2] deals with human LYN Proto-Oncogene, Src family Tyrosine Kinase (LynA), LYN (gene 4067) (UniProt P07948). The experiment in a line: NVS_ENZ_hLynA: NovaScreen (NVS) Enzymatic Assay for human LYN Proto-Oncogene, Src family Tyrosine Kinase (LynA) (AID 2283173). The method in brief:
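Recombinant kinase with fluorescent substrate; product separated from substrate by electrophoretic mobility shift and read 1 h after dosing. Duplicate screen at 25 uM, then concentration-response up to 50 uM; activity scored as signal loss against DMSO.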

The target of assay [3] is Histone deacetylase 3 (Homo sapiens) (UniProt O15379). Description: NVS_ENZ_hHDAC3: NovaScreen (NVS) Enzymatic Assay for human Histone Deacetylase 3 (HDAC3) (AID 2283163). In outline:
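Recombinant human HDAC3 with fluorescent substrate, 1 h after dosing; product separated from substrate by electrophoretic mobility shift and read by fluorescence. Primary screen at 25 uM in duplicate; actives (e.g. ≥30% inhibition) retested in concentration-response up to 50 uM.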

For assay [4], the target named is human Insulin Receptor (InsR), INSR (gene 3643) (UniProt P06213). Description: NVS_ENZ_hInsR: NovaScreen (NVS) Enzymatic Assay for human Insulin Receptor (InsR) (AID 2283168). The protocol: NVS_ENZ_hInsR is a biochemical, single-readout assay that uses extracted gene-proteins in a cell-free assay. Measurements were taken 1 hour after chemical dosing in a 384-well plate.NVS_ENZ_hInsR is one of one assay component(s) measured or calculated from the NVS_ENZ_hInsR assay. It is designed to make measurements of enzyme activity, a form of enzyme reporter, as detected with fluorescence intensity signals by Fluorescence and electrophoretic mobility shift technology.Data from the assay component NVS_ENZ_hInsR was analyzed into 1 assay endpoint. This assay endpoint, NVS_ENZ_hInsR, was analyzed in the positive analysis fitting direction relative to DMSO as the negative control and baseline of activity. Using a type of enzyme reporter, loss-of-signal activity can be used to understand changes in the enzymatic activity as they relate to the gene INSR. Furthermore, this assay endpoint can be referred to as a primary readout, because this assay has produced multiple assay endpoints where this one serves a enzymatic activity function. To generalize the intended target to other relatable targets, this assay endpoint is annotated to the kinase intended target family, where the subfamily is receptor tyrosine kinase. […]
human Insulin Receptor (InsR), INSR (gene 3643), sequence (P06213 whole entry, looked up): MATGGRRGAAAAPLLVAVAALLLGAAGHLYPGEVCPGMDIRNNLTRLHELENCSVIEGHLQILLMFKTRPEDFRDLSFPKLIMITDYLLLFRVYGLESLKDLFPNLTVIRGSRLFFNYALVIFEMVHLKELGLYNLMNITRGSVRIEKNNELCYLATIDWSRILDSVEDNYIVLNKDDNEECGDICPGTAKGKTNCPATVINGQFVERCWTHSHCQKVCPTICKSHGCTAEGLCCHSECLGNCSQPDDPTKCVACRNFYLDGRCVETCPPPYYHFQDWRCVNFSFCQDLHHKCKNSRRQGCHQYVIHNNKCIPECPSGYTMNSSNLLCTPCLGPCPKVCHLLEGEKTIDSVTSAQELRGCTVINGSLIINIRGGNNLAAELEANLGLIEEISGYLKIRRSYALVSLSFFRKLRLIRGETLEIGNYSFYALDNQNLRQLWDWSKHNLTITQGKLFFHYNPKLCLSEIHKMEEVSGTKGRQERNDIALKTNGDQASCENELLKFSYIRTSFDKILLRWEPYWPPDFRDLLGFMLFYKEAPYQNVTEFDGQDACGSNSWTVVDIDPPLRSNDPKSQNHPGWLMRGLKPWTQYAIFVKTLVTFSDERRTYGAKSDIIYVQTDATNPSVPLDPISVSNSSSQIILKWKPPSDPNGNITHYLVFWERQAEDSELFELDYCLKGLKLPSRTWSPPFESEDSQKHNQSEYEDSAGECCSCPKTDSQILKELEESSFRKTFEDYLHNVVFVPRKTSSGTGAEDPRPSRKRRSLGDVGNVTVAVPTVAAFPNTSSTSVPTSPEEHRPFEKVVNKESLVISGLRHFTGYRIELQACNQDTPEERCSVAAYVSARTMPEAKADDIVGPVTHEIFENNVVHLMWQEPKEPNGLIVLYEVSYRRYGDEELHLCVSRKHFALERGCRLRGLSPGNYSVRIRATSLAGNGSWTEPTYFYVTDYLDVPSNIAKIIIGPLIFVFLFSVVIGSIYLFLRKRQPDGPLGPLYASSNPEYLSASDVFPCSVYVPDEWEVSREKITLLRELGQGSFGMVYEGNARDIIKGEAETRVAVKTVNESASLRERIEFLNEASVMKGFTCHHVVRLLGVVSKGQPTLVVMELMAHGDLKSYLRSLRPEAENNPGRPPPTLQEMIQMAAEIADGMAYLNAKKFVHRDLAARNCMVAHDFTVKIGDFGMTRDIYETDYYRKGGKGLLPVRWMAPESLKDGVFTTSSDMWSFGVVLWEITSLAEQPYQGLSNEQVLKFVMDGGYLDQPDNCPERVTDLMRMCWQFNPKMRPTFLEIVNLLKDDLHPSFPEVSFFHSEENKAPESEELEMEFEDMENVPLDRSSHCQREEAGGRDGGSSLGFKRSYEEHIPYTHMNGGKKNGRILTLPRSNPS

Assay [5] addresses human Janus Kinase 2 (Jak2), JAK2 (gene 3717) (UniProt O60674). The experiment in a line: NVS_ENZ_hJak2: NovaScreen (NVS) Enzymatic Assay for human Janus Kinase 2 (Jak2) (AID 2283169). In outline:
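Cell-free recombinant human JAK2 enzyme activity assay, fluorescence/electrophoretic mobility shift read 1 h after dosing. Screened in duplicate at 25 uM, then concentration-response up to 50 uM; activity as signal loss relative to DMSO.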

The target in assay [6] is human Matrix Metalloproteinase-1 (MMP1), MMP1 (gene 4312) (UniProt P03956). Description: NVS_ENZ_hMMP1: NovaScreen (NVS) Enzymatic Assay for human Matrix Metalloproteinase-1 (MMP1) (AID 2283181). The method in brief: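 Human MMP1 enzyme activity measured by fluorescence 1 h after dosing, cell-free, with a specific substrate. Screened in duplicate at 25 uM; hits (e.g. 30% inhibition) run in concentration-response up to 50 uM; loss of signal versus DMSO.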
human Matrix Metalloproteinase-1 (MMP1), MMP1 (gene 4312), sequence (P03956 whole entry, looked up): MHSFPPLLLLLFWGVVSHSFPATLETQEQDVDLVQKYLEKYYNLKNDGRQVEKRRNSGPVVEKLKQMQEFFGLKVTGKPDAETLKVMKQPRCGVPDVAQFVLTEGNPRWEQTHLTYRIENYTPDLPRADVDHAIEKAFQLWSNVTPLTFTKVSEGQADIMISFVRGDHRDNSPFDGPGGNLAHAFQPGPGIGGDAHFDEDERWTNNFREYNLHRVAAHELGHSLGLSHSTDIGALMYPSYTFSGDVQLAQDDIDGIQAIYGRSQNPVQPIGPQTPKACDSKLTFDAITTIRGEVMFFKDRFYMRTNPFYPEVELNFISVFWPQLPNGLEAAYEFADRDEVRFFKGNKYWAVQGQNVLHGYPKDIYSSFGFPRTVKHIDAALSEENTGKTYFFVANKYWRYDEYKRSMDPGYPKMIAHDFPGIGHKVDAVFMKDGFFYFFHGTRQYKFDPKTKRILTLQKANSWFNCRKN

The target of assay [7] is human Matrix Metalloproteinase-3 (MMP3), MMP3 (gene 4314) (UniProt P08254). Description: NVS_ENZ_hMMP3: NovaScreen (NVS) Enzymatic Assay for human Matrix Metalloproteinase-3 (MMP3) (AID 2283185). The method in brief: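 Cell-free recombinant human MMP3 activity, fluorescence intensity read 1 h after dosing. Primary screen duplicate at 25 uM, actives retested in concentration series; loss of signal vs DMSO baseline.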

Assay [8] has as its target human Matrix Metalloproteinase-7 (MMP7), MMP7 (gene 4316) (UniProt P09237). The experiment in a line: NVS_ENZ_hMMP7: NovaScreen (NVS) Enzymatic Assay for human Matrix Metalloproteinase-7 (MMP7) (AID 2283183). The method in brief:
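Cell-free fluorescence enzymatic assay read 1 h after compound addition, activity loss analyzed against DMSO. Primary duplicate testing at 25 uM; compounds meeting threshold rerun in singleton concentration-response up to 50 uM.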

For assay [9], the target named is human Matrix Metalloproteinase-2 (MMP2), MMP2 (gene 4313) (UniProt P08253). The experiment in a line: NVS_ENZ_hMMP2: NovaScreen (NVS) Enzymatic Assay for human Matrix Metalloproteinase-2 (MMP2) (AID 2283184). The method in brief:
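Cell-free recombinant MMP2 activity with a fluorescent substrate, read 1 h after dosing. Primary screen in duplicate at 25 uM; actives then run in concentration series; loss of signal fitted versus DMSO.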

Here are results for 11 compounds from PubChem BioAssay (EPA / NIEHS).

Inconclusive results are not listed. Calls of active or inactive are those of the source. How the source made its calls: active means hit-call score of the fitted dose curve at least 0.9, where 1 is the maximum; inconclusive means response in the unintended direction; inactive means score below 0.9.

human LYN Proto-Oncogene, Src family Tyrosine Kinase (LynA), LYN (gene 4067), sequence (P07948 whole entry, looked up): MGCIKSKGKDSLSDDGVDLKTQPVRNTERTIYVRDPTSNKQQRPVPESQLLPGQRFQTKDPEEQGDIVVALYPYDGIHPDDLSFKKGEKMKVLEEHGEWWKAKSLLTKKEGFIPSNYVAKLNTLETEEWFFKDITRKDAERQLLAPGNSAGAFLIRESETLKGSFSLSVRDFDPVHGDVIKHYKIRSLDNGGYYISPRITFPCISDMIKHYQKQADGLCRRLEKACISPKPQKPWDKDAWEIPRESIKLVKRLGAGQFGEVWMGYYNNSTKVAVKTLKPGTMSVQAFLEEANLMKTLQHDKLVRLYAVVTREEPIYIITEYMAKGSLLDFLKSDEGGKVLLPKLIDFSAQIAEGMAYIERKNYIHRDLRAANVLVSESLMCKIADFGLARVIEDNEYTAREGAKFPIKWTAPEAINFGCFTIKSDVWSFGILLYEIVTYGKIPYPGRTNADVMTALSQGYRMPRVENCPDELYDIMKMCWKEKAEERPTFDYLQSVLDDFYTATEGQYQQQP
human Janus Kinase 2 (Jak2), JAK2 (gene 3717), sequence (O60674 whole entry, looked up): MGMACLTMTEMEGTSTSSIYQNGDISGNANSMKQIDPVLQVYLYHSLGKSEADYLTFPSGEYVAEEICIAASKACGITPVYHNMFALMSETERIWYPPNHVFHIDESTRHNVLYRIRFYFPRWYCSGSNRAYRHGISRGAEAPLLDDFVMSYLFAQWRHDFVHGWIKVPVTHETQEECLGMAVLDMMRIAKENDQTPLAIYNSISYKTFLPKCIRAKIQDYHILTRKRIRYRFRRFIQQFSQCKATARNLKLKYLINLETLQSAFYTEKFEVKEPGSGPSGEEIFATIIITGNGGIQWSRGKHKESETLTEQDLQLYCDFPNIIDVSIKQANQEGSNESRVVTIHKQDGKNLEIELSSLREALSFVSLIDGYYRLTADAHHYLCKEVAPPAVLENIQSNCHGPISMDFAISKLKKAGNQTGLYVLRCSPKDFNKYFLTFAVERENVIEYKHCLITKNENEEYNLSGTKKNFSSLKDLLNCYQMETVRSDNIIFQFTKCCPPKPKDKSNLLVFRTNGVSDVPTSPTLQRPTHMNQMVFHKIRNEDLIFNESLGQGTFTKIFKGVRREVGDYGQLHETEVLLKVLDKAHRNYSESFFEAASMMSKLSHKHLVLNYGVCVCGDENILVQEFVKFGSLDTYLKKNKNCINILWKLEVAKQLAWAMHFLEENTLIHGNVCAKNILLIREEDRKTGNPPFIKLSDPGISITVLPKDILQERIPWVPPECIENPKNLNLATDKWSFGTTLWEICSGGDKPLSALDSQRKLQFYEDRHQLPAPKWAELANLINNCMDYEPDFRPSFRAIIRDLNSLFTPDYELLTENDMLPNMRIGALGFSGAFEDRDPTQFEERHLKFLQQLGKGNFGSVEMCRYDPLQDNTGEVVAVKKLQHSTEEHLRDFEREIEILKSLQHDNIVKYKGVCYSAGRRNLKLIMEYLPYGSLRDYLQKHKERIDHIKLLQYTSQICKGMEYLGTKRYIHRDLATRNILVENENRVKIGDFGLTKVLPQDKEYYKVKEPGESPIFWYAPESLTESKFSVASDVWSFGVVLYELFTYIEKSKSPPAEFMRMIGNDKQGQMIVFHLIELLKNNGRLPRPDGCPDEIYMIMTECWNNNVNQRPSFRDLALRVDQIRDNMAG
human FYN Proto-Oncogene, Src family Tyrosine Kinase (Fyn), FYN (gene 2534), sequence (P06241 whole entry, looked up): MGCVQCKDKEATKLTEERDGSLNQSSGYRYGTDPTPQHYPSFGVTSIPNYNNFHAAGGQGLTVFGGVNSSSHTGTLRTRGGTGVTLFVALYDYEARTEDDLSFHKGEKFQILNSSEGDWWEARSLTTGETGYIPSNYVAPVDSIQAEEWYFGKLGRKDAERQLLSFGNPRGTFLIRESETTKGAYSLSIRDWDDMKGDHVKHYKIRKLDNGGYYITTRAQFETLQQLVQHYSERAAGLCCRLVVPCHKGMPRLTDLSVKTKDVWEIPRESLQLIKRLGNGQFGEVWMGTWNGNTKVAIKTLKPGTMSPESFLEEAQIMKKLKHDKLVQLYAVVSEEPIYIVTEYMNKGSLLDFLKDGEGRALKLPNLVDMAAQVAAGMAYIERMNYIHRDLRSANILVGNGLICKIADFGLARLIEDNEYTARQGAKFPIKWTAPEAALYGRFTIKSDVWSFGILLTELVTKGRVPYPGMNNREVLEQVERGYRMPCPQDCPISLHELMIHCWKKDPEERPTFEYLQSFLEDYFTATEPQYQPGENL
Histone deacetylase 3 (Homo sapiens), sequence (O15379 whole entry, looked up): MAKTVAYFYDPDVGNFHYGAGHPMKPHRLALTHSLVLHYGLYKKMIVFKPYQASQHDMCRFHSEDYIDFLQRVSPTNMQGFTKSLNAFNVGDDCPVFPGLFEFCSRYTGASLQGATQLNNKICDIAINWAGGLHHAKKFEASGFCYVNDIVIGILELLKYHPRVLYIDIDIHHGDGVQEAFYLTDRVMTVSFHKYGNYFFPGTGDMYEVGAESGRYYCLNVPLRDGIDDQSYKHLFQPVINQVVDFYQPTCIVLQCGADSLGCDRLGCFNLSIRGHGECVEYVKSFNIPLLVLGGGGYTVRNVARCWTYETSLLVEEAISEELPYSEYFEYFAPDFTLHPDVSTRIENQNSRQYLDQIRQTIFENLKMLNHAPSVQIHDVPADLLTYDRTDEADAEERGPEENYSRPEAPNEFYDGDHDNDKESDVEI
human Matrix Metalloproteinase-7 (MMP7), MMP7 (gene 4316), sequence (P09237 whole entry, looked up): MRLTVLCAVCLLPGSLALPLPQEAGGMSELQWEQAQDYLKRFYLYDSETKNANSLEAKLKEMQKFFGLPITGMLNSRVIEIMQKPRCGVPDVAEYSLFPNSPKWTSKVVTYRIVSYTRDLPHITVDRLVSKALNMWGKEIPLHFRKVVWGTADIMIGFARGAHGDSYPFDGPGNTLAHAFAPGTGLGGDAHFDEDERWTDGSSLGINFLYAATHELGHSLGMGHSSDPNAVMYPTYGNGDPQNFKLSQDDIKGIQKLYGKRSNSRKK

As for `CC(C)O.CC(C)O.OCCN(CCO)CCO.OCCN(CCO)CCO.[Ti]`, the AC50 in [1] is 0.0034 µM (active).
On to `O=C(N[C@H]1CN2CCC1CC2)c1ccc2c(c1)OCCO2`, for which the call in assay [1] and in assay [2] was inactive.
As for `Oc1cc(Cl)c(Cl)cc1Cl`, the result in assay [3] was inactive.
Regarding `N#Cc1cccnc1`, the compound was classed as inactive in assay [4] and in [5].
In the case of `Cc1cc(C)cc(C)c1`, the result in assay [4] was inactive.
Take `CN(C)C(=S)S`: the outcome in [5] was inactive.
As to `OCCN(CCO)CCO`, the outcome in [2] was inactive.
As to `CCCCCCCCCCCCOS(=O)(=O)O`, the AC50 in assay [6] was 7.91 µM (active).
In the case of `CCCCCCCCCCCCc1cccc(S(=O)(=O)O)c1`, the values for the half-maximal activity concentration (AC50) in assay [6] and in [7] were 9.41 µM (active) and 12.9 µM (active), respectively.
For `COc1nn(C(=O)NS(=O)(=O)c2ccccc2OC(F)(F)F)c(=O)n1C`, the outcome in assay [8] was inactive.
As for `Clc1cccc(Cl)c1Cl`, the AC50 in assay [9] is 11.5 µM (active).
